Data as given in PubChem BioAssay (NCI).
“And” between values parts separate entries of the source, which are not always exact repeats. Identical values can stand only once. Compounds without any hit were thinned out: in the full panel of roughly 83,000, 20% have a hit.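 48-hour exposure, single concentration, 96-well plates; percent growth endpoint where 0 means no net growth. Active: below 10.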 The source made the active and inactive calls.

Experiments:
Assay in all cases: NCI-60 one-dose screen, 48 h (100 = growth as untreated, 0 = no growth, -100 = all killed)
Conditions in all cases: 10 µM unless noted
NCI-H23 lung = system: NCI-H23 lung
NCI-H226 lung = system: NCI-H226 lung
NCI-H322M lung = system: NCI-H322M lung
HOP-62 NSCLC = system: HOP-62 NSCLC
NCI-H460 lung = system: NCI-H460 lung
HOP-92 NSCLC = system: HOP-92 NSCLC
NCI-H522 lung = system: NCI-H522 lung
A549/ATCC NSCLC = system: A549/ATCC NSCLC
786-0 renal = system: 786-0 renal
COLO 205 colon = system: COLO 205 colon

Measured: growth

C[Se]/C=C1/C(=O)N(c2c(Cl)cccc2Cl)c2ccccc21
inactive: NCI-H23 lung 39% | NCI-H226 lung 10.9% | NCI-H322M lung 37.5% | HOP-62 NSCLC 22% | NCI-H460 lung 14.6% | HOP-92 NSCLC 15.7% | NCI-H522 lung 21.1% | 786-0 renal 51.1% | COLO 205 colon 38.9%
active: A549/ATCC NSCLC 7.85%

O=C(O)c1ccc(=O)[nH]c1
inactive: NCI-H23 lung 88.5% and 105% | NCI-H226 lung 96.3% and 89.5% | NCI-H322M lung 108% and 105% | HOP-62 NSCLC 98.8% and 85.9% | NCI-H460 lung 111% and 104% | HOP-92 NSCLC 100% | NCI-H522 lung 101% and 99.9% | A549/ATCC NSCLC 87.7% | 786-0 renal 96.7% and 99.6% | COLO 205 colon 98.3% and 98.9%

COc1ccc(C(C#N)C(C)=O)cc1 (stereo not given)
inactive: NCI-H23 lung 97.9% | NCI-H226 lung 99.9% | NCI-H322M lung 135% | HOP-62 NSCLC 98.8% | NCI-H460 lung 102% | HOP-92 NSCLC 111% | NCI-H522 lung 82.5% | A549/ATCC NSCLC 101% | 786-0 renal 107% | COLO 205 colon 106%

Cn1cc(-c2csc(-c3cn(CCCCN4CCOCC4)c4ccc(F)cc34)n2)c2cccnc21
inactive: NCI-H23 lung 80.3% | NCI-H226 lung 60.2% | NCI-H322M lung 84.3% | HOP-62 NSCLC 85.6% | NCI-H460 lung 93.5% | HOP-92 NSCLC 52.8% | NCI-H522 lung 57.2% | A549/ATCC NSCLC 75.1% | 786-0 renal 63.2% | COLO 205 colon 65.9%

CNC(=O)O/N=C(\SC)C(=O)N(C)C
inactive: NCI-H23 lung 93.4% | NCI-H226 lung 110% | NCI-H322M lung 111% | HOP-62 NSCLC 105% | NCI-H460 lung 107% | HOP-92 NSCLC 76.8% | NCI-H522 lung 77.5% | A549/ATCC NSCLC 109% | 786-0 renal 105% | COLO 205 colon 105%

COC[C@H]1OC(=O)c2coc3c2[C@@]1(C)C1=C(C3=O)[C@@H]2CCC(=O)[C@@]2(C)C[C@H]1OC(C)=O
inactive: NCI-H23 lung 56.5% | NCI-H226 lung 62.5% | NCI-H322M lung 35.3% | HOP-62 NSCLC 57.7% | NCI-H460 lung 43% | NCI-H522 lung 48.4% | A549/ATCC NSCLC 10.1% | 786-0 renal 39.3% | COLO 205 colon 65.2%
active: HOP-92 NSCLC -0.194%

CC[C@H](C)[C@H](NC(=O)c1ncccn1)C(=O)N(C)[C@H](C[C@@H](OC(C)=O)c1nc(C(=O)N[C@@H](Cc2ccccc2)C[C@H](C)C(=O)OC)cs1)C(C)C
active: NCI-H522 lung 0.376% | COLO 205 colon 4.56%
inactive: NCI-H23 lung 40.9% | NCI-H226 lung 51.2% | NCI-H322M lung 42% | HOP-62 NSCLC 22.8% | NCI-H460 lung 10.8% | HOP-92 NSCLC 33.5% | A549/ATCC NSCLC 32.9% | 786-0 renal 38.5%

C[C@]12CC[C@H](O)C[C@@H]1CC[C@@H]1[C@@H]2CC[C@]2(C)OC(=O)CC[C@@H]12
inactive: NCI-H23 lung 108% | NCI-H226 lung 102% | NCI-H322M lung 87.2% | HOP-62 NSCLC 97.3% | NCI-H460 lung 109% | HOP-92 NSCLC 91.1% | NCI-H522 lung 81.2% | A549/ATCC NSCLC 72.8% | 786-0 renal 88.7% | COLO 205 colon 72.5%

CCOP(=O)(NC)OCC
inactive: NCI-H23 lung 95.6% | NCI-H226 lung 94.3% | NCI-H322M lung 122% | HOP-62 NSCLC 90.8% | NCI-H460 lung 104% | HOP-92 NSCLC 74.5% | NCI-H522 lung 112% | A549/ATCC NSCLC 114% | 786-0 renal 92.1% | COLO 205 colon 117%

COC12CC3C4=CCOC5CC(=O)N6c7ccccc7C1(CCN2C4)C6C53 (stereo not given)
inactive: NCI-H23 lung 102% | NCI-H226 lung 103% | NCI-H322M lung 109% | HOP-62 NSCLC 99.1% | NCI-H460 lung 109% | HOP-92 NSCLC 102% | NCI-H522 lung 89.9% | A549/ATCC NSCLC 91.2% | 786-0 renal 99.1% | COLO 205 colon 105%

CN(C)c1ccc(C=C2C(=O)NC(=O)NC2=O)cc1
inactive: NCI-H23 lung 70.8% | NCI-H226 lung 97.6% | NCI-H322M lung 123% | HOP-62 NSCLC 110% | NCI-H460 lung 102% | HOP-92 NSCLC 86.8% | NCI-H522 lung 69.6% | A549/ATCC NSCLC 92.6% | 786-0 renal 109% | COLO 205 colon 107%

CC(C)CCC1C(=O)NC(=O)NC1=O
inactive: NCI-H23 lung 99.4% | NCI-H226 lung 116% | NCI-H322M lung 94.4% | HOP-62 NSCLC 87.4% | NCI-H460 lung 97.7% | HOP-92 NSCLC 109% | NCI-H522 lung 79.4% | A549/ATCC NSCLC 78.5% | 786-0 renal 104% | COLO 205 colon 100%

C[C@]12CC[C@@H](OC(=O)N(CCCl)N=O)C[C@@H]1CC[C@@H]1[C@@H]2CC[C@]2(C)C(=O)CC[C@@H]12
active: NCI-H460 lung -67.5% | HOP-92 NSCLC -10.2% | COLO 205 colon -72.1%
inactive: NCI-H23 lung 74.7% | NCI-H226 lung 88% | NCI-H322M lung 57.5% | HOP-62 NSCLC 38.6% | NCI-H522 lung 51.1% | A549/ATCC NSCLC 10.3% | 786-0 renal 28.4%

CC1(C)N(Nc2ccccc2)C(=O)C2CCCN21 (stereo not given)
inactive: NCI-H23 lung 97.2% | NCI-H226 lung 84.6% | NCI-H322M lung 87.4% | HOP-62 NSCLC 76.1% | NCI-H460 lung 99.8% | HOP-92 NSCLC 52.7% | NCI-H522 lung 53.2% | A549/ATCC NSCLC 79.4% | 786-0 renal 33.4% | COLO 205 colon 104%

O=C(NCCCN1CC1)Nc1cccc2ccccc12
inactive: NCI-H23 lung 104% and 92.7% | NCI-H226 lung 102% and 92.4% | NCI-H322M lung 116% and 102% | HOP-62 NSCLC 48.9% and 87.9% | NCI-H460 lung 109% and 91% | HOP-92 NSCLC 90.5% | NCI-H522 lung 108% and 79.1% | A549/ATCC NSCLC 97.3% and 91.6% | 786-0 renal 108% and 103% | COLO 205 colon 106% and 103%

CN(C)c1ccc([N+](=O)[O-])c([N+](=O)[O-])c1
-70.3% (active) and 64.7% (inactive): NCI-H522 lung
inactive: NCI-H23 lung 109% and 96.9% | NCI-H226 lung 113% and 105% | NCI-H322M lung 111% and 101% | HOP-62 NSCLC 113% and 122% | NCI-H460 lung 110% and 109% | HOP-92 NSCLC 101% and 104% | A549/ATCC NSCLC 101% and 88.3% | 786-0 renal 116% and 106% | COLO 205 colon 106% and 122%

O=[N+]([O-])c1ccc(OCc2ccc(S(=O)(=O)F)c(Cl)c2)c(Cl)c1
inactive: NCI-H23 lung 99.2% | NCI-H226 lung 93.4% | NCI-H322M lung 116% | HOP-62 NSCLC 106% | NCI-H460 lung 115% | HOP-92 NSCLC 77.5% | NCI-H522 lung 89.1% | A549/ATCC NSCLC 110% | 786-0 renal 79.9% | COLO 205 colon 101%

[N-]=[N+]=CC(=O)CCC(=O)C=[N+]=[N-]
inactive: NCI-H23 lung 105% | NCI-H226 lung 100% | NCI-H322M lung 95.8% | HOP-62 NSCLC 92.6% | NCI-H460 lung 112% | HOP-92 NSCLC 90.6% | NCI-H522 lung 110% | A549/ATCC NSCLC 113% | 786-0 renal 99.3% | COLO 205 colon 117%

Cc1ccc(NC2=N[C@]34CC(=O)CC[C@]3(C)[C@H]3CC[C@]5(C)C(=O)CC[C@H]5[C@@H]3C[C@@H]4S2)c(C)c1
inactive: NCI-H23 lung 54.2% | NCI-H226 lung 72.8% | NCI-H322M lung 79.5% | HOP-62 NSCLC 45.7% | NCI-H460 lung 45.8% | HOP-92 NSCLC 65.9% | NCI-H522 lung 24.6% | A549/ATCC NSCLC 61.1% | COLO 205 colon 62.4%
active: 786-0 renal 5.54%

CC1OC(=O)C(C(C)C)NC(=O)C(C(C)C)OC(=O)C(C(C)C)NC(=O)C(C)OC(=O)C(C(C)C)NC(=O)C(C(C)C)OC(=O)C(C(C)C)NC(=O)C(C)OC(=O)C(C(C)C)NC(=O)C(C(C)C)OC(=O)C(C(C)C)NC1=O (stereo not given)
active: NCI-H23 lung -2.18% | NCI-H226 lung 0.0533% | NCI-H322M lung -3.44% | HOP-62 NSCLC -50% | NCI-H460 lung -11.9% | HOP-92 NSCLC -38.8% | NCI-H522 lung -21.2% | A549/ATCC NSCLC -41.2% | 786-0 renal -6.45% | COLO 205 colon -81%

Cc1c(C)c(N)c(C)c(C)c1N
inactive: NCI-H23 lung 79.2% | NCI-H226 lung 98.5% | NCI-H322M lung 87.6% | HOP-62 NSCLC 90.6% | NCI-H460 lung 39.8% | HOP-92 NSCLC 97.5% | NCI-H522 lung 40.8% | A549/ATCC NSCLC 79.6% | 786-0 renal 107% | COLO 205 colon 91.9%

S=P(SP(=S)(c1ccccc1)c1ccccc1)(c1ccccc1)c1ccccc1
inactive: NCI-H23 lung 99% | NCI-H226 lung 96.6% | NCI-H322M lung 107% | HOP-62 NSCLC 111% | NCI-H460 lung 107% | HOP-92 NSCLC 86.7% | NCI-H522 lung 88.5% | A549/ATCC NSCLC 106% | 786-0 renal 110% | COLO 205 colon 118%

CSc1cc(/C=C(\C)[C@@H]2C[C@@H]3O[C@]3(C)CCC[C@H](C)[C@H](O)[C@@H](C)C(=O)C(C)(C)[C@@H](O)CC(=O)O2)n(CCNC(=O)OC(C)(C)C)n1
inactive: NCI-H23 lung 61.4% | NCI-H226 lung 82.7% | NCI-H322M lung 77.2% | HOP-62 NSCLC 68.7% | NCI-H460 lung 29.6% | HOP-92 NSCLC 70.3% | NCI-H522 lung 63.1% | A549/ATCC NSCLC 55.2% | 786-0 renal 66.6% | COLO 205 colon 30.5%
